Laboratory results reported in PubChem BioAssay AID588458 (Sanford-Burnham Center for Chemical Genomics, 2011).
The campaign covered roughly 360,000 compounds. About 3,000 (0.83%) were called active. Cut-off read from the data, not from the text of the source: active = inhibition above about 50%; inactive = the rest. Only a selection was taken, and actives are over-represented in it overall.

Target: DNA (cytosine-5)-methyltransferase 1 (Homo sapiens) (UniProt P26358)
Experiment: human DNMT1 methyltransferase inhibitors, primary screen, biochemical, molecular beacon, fluorescence, HinP1I cleavage, uHTS (AID 588458)
Details: at 10 µM, hits give high values

Chain of DNA (cytosine-5)-methyltransferase 1 (Homo sapiens) (P26358 504-1616 limits assumed): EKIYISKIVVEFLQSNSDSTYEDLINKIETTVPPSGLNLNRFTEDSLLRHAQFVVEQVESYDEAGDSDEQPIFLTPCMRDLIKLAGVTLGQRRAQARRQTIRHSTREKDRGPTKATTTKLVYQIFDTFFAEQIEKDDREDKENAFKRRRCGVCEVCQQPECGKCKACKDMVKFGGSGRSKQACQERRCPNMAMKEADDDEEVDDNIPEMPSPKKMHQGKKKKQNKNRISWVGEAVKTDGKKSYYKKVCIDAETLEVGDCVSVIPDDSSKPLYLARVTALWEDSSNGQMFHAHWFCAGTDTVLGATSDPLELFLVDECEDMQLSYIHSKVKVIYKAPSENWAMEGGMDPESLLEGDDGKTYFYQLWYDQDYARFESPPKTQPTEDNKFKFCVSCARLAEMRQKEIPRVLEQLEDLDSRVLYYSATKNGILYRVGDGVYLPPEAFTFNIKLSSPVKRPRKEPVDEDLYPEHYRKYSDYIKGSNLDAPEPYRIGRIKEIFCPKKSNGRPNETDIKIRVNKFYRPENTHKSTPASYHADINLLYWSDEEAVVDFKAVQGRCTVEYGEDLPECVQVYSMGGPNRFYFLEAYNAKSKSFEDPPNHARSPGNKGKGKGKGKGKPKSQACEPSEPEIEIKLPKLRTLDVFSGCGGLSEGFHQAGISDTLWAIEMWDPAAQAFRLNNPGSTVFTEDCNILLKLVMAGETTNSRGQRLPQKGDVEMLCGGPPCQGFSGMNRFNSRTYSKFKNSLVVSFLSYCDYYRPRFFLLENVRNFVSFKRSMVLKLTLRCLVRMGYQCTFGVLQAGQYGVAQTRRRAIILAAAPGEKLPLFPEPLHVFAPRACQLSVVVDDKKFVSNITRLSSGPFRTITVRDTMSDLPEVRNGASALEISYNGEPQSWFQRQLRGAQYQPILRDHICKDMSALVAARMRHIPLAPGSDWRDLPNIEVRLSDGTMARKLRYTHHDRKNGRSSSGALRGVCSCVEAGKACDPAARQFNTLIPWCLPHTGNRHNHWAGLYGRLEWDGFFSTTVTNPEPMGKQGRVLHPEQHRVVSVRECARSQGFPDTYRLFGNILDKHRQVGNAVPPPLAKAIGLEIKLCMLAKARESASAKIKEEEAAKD

Inhibition (reported as % activation of signal), inactive:
Cc1cccc(C)c1OCCN1CCOCC1 0.32%
CC(C)Nc1nnc(SCC(=O)c2c[nH]c3ccccc23)s1 -9.78%
O=C(COC(=O)c1cc(=O)[nH]c2ccccc12)Nc1nc(-c2cccc(Br)c2)cs1 -21.4%
O=S(=O)(c1cccc(-c2nnc(SC(F)F)n2-c2ccccc2)c1)N1CCCCC1 -1.8%
COc1ccc(CCc2nnc(CCC(=O)NCc3cnn(-c4ccccc4C)c3)o2)cc1 -0.69%
Cc1ccc2c(c1)N(CC(=O)N1CCC(C)CC1)C(=O)c1cccnc1O2 -0.74%
COc1ccccc1N(CC(=O)Nc1ccc(C(F)(F)F)cc1)S(C)(=O)=O 7.89%
CCc1ccccc1NC(=O)CN(C)C(=O)c1cc(C2CC2)nn1-c1ccccc1 -2.35%
OCC(O)C1OCOC(C(O)CO)C1O (stereo not given) -1.63%
Cc1ccc2[nH]c(=O)c(CN3CCCCC3)c(-c3ccccc3)c2c1 -7.9%
C[C@@H]1CN([C@H](C)CO)C(=O)CCCn2cc(nn2)CO[C@H]1CN(C)S(C)(=O)=O 2.33%
CCC(=O)Nc1cccc(C2=NOC3(C2)C[C@@H](C(N)=O)N(C(=O)c2cc([N+](=O)[O-])cc([N+](=O)[O-])c2C)C3)c1 (stereo not given in full) 4.19%
CCN(CC)P(=O)(C(NC(=O)OC)C(F)(F)C(F)(F)C(F)(F)C(F)F)N(CC)CC (stereo not given) 0.14%
O=C(CN1CCOCC1)N/N=C/c1ccc(-c2ccc(Br)cc2)o1 -2.15%
O=C(Nc1cccc(F)c1)c1coc(=O)c(Br)c1 -1.29%
CN(C)S(=O)(=O)N1CCN(c2ccc([N+](=O)[O-])cc2)CC1 -0.57%
Cc1ccccc1CC1(CO)CCCN(Cc2ccc3c(c2)OCCO3)C1 (stereo not given) -0.5%
Cc1cccc(CC(=O)N2CCN=C2SCc2ccc([N+](=O)[O-])cc2)c1 -5.45%
COc1ccc(NS(=O)(=O)c2ccc(C)c(C(=O)N(C)Cc3ccc(OC)cc3OC)c2)cc1 -0.59%
CCOC(=O)c1cccc(NC(=O)c2ccc(F)cc2F)c1 2.92%

Inhibition (reported as % activation of signal), active:
Clc1ccc(C2=CSC3=Nc4cccc5cccc(c45)N23)cc1 61.1%
COc1ccc(NC(=O)CCn2ccnc2)c(OC)c1 78.8%
CCOc1ccc(NC(=O)c2ccc(NC(=O)COC(=O)c3ccc(NC(=O)CC#N)cc3)cc2)cc1 61.4%
COc1ccc(OCC(=O)NNC(=O)c2ccc(-c3ccccc3)cc2)cc1 59.6%
O=C1CSC(=S)N1/N=C/c1ccc(O)c([N+](=O)[O-])c1 76.8%
